Results: PubChem BioAssay AID2796 (The Scripps Research Institute Molecular Screening Center, 2010)
Out of some 320,000 compounds screened, about 8,000 (2.5%) were called active. This excerpt belongs to a sample that is enriched for actives. A number with no mark means an inactive call. Rule as the data show it: active = activation above about 47%; inactive = the rest.

Each compound was assayed against Aryl hydrocarbon receptor (Homo sapiens) (UniProt P35869) (assay: AHR activators, primary screen, cell-based, luminescence, luciferase reporter, human (AID 2796;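 also: 0% = vehicle wells and 100% = reference agonist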)). Details: AHR-responsive luciferase reporter cells, at 5 µM, stronger effect = higher value.
Aryl hydrocarbon receptor (Homo sapiens), sequence (P35869 whole entry, looked up): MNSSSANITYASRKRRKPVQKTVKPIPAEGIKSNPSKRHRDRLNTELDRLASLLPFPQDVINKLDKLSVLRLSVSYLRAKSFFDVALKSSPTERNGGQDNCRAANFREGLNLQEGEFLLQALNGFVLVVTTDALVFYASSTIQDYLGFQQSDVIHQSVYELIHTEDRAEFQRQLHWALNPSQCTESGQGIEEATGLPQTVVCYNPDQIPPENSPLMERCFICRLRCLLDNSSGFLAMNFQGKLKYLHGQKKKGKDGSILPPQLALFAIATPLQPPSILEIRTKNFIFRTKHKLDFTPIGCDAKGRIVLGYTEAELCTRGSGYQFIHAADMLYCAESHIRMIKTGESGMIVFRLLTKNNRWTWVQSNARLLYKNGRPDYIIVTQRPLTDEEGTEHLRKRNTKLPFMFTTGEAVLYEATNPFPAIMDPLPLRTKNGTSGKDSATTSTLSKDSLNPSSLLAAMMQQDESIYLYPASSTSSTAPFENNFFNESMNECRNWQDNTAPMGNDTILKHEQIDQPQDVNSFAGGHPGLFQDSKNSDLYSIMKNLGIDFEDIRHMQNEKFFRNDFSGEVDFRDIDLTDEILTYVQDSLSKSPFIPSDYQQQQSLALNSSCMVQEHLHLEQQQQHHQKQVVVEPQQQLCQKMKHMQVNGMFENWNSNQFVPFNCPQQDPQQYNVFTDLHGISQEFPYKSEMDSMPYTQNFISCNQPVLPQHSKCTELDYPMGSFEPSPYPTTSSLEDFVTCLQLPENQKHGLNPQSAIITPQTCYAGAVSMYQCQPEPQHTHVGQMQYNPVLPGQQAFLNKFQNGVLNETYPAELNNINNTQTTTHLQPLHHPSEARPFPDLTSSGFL

Q: How did the activation turn out when `Cc1nc(-c2ccc(Cl)cc2)sc1C(=O)NN` was run?
A: 10.3%

Q: How did the activation turn out when `CN(CCN1CCOCC1)Cc1nc(-c2ccc3c(c2)OCO3)no1` was run?
A: 10.5%

Q: Which activation does the source give for `COc1ccc(CCNS(=O)(=O)c2ccc(Cl)s2)cc1OC` here?
A: 1.04%

Q: `O=C(NCc1ccc2c(c1)OCO2)C(=O)NCC1OCCN1S(=O)(=O)c1ccc(F)cc1` (stereo not drawn) was tested. Which activation did it give?
A: 1.35%

Q: With `CC(=O)NCCc1nc2cc(NC(=O)c3ccccc3)ccc2n1C` as the compound, how does the activation read?
A: 5.94%

Q: Which activation does the source give for `NNC(=O)c1oc2nc(-c3ccccc3)cc(-c3ccco3)c2c1N` here?
A: 76.1% (active)

Q: How did the activation turn out when `O=C(CSc1n[nH]c(-c2cccnc2)n1)Nc1ccnc2ccccc12` was run?
A: 8.3%

Q: For `COc1ccc(CN2CCCC(C(=O)N3CCCCC3)C2)cc1` (stereo not drawn), which activation is on record?
A: -0.87%

Q: `Brc1ccc2c(c1)[C@H]1OCC[C@H]1[C@@H](c1cccs1)N2` was tested. Which activation did it give?
A: 77.4% (active)

Q: For `COc1ccc(N2CCN(C(=O)Cn3cnc4sc(C)c(S(=O)(=O)N5CCOCC5)c4c3=O)CC2)cc1`, which activation is on record?
A: -4.91%

Q: For `CCC(CC)c1nnc(NC(=O)/C=C/c2ccco2)s1`, which activation is on record?
A: 46.2%

Q: Which activation does the source give for `COc1cc(NC(=O)c2ccc3c(c2)OCO3)ccc1NC(=O)c1cccs1` here?
A: 12.8%

Q: How did the activation turn out when `O=C(NCCCn1ccnc1)c1ccccc1F` was run?
A: 12.6%

Q: With `O=C(Nc1ccc(C(=O)N2CCCCC2)cc1)c1cccc([N+](=O)[O-])c1` as the compound, how does the activation read?
A: -1.69%

Q: `CCOc1ccc(C2c3[nH]c4ccccc4c3CCN2Cc2cccn2-c2ncccn2)cc1` (stereo not drawn) was tested. Which activation did it give?
A: 26.3%

Q: With `CCOc1ccc(/C=C(/NC(=O)c2ccccc2)C(=O)NCCC(=O)O)cc1` as the compound, how does the activation read?
A: 3.46%

Q: With `O=C(CN1C(=O)NC2(CCCCCCC2)C1=O)NCc1ccc(F)cc1` as the compound, how does the activation read?
A: 2.09%

Q: For `CCN(c1ccccc1)S(=O)(=O)c1ccc(C(=O)Nc2ccccc2OC)cc1`, which activation is on record?
A: 1.62%

Q: Which activation does the source give for `CCN1CN(Cc2ccccc2)CNC1=S` here?
A: 2.74%

Q: For `CC1CN(C(=O)c2ccc3c(c2)OCO3)OC(c2ccccc2)O1` (stereo not drawn), which activation is on record?
A: 3.64%

Q: `COc1ccccc1NC(=O)[C@H](COCc1ccccc1)NC(=O)OC(C)(C)C` was tested. Which activation did it give?
A: 13.7%

Q: `COc1ccccc1/C=C/C(=O)NC(=S)N1CCOCC1` was tested. Which activation did it give?
A: 43%

Q: `Cc1ccc(Nc2nc(-c3ccc(O)cc3O)cs2)nc1` was tested. Which activation did it give?
A: 16.5%

Q: For `Cc1c([N+](=O)[O-])c(N)nn1C`, which activation is on record?
A: 2.61%

Q: For `CSc1ncnc2sc(C)c(C)c12`, which activation is on record?
A: 1.25%

Q: Which activation does the source give for `Cc1ccccc1NCC(=O)N/N=C\c1ccc([N+](=O)[O-])s1` here?
A: 56.7% (active)

Q: With `CN(C)c1ccc(/C=N/Nc2cc(N3CCOCC3)nc(N3CCOCC3)n2)cc1` as the compound, how does the activation read?
A: 7.92%

Q: With `CC1CCc2c(c3ccccc3[nH]c2=O)O1` (stereo not drawn) as the compound, how does the activation read?
A: 45.7%

Q: With `O=C(CCC(=O)NNc1nc2ccccc2c2nc(-c3ccccc3)nn12)NCCCN1CCCC1=O` as the compound, how does the activation read?
A: 55.5% (active)

Q: Which activation does the source give for `O=C(Nc1ccc(Cl)cn1)c1cnn2cccnc12` here?
A: 129% (active)

Q: For `Cc1ccc(S(=O)(=O)N(C)CC(=O)NCC(c2ccc(F)cc2)N2CCOCC2)cc1` (stereo not drawn), which activation is on record?
A: -0.69%

Q: `CC(=O)c1sc2nc(SCC(=O)N3CCCCC3)[nH]c(=O)c2c1C` was tested. Which activation did it give?
A: 15.1%

Q: `Cc1cc(Nc2ccc(Cl)cc2)nc(N2CCOCC2)n1` was tested. Which activation did it give?
A: 69.5% (active)

Q: With `C/C(=N\NC(=S)NC1CCCCC1)c1ccc(C)o1` as the compound, how does the activation read?
A: 8.26%

Q: How did the activation turn out when `CC(C)(C)C(=O)NCCCNc1ccc([N+](=O)[O-])cc1` was run?
A: 2.34%

Q: `Cc1ccc(Nc2nc(N3CCOCC3)nc(N3CCOCC3)n2)cc1Cl` was tested. Which activation did it give?
A: 12.7%

Q: With `O=C(Nc1ccccc1)Nc1nc2ccccc2s1` as the compound, how does the activation read?
A: 74.5% (active)

Q: With `COc1cc(NC(=O)c2cccs2)ccc1NC(=O)c1ccccc1Cl` as the compound, how does the activation read?
A: -11.1%

Q: `COc1ccc(CCNc2nc(C)cc(C)n2)cc1OC` was tested. Which activation did it give?
A: 4.65%

Q: How did the activation turn out when `CCN(c1ccc(NC(=O)COC(=O)CCc2nc3ccccc3n2-c2ccccc2)cc1)C(C)C` was run?
A: -1.26%

Q: `Cc1cc2oc(C(=O)Nc3c(C)n(C)n(-c4ccccc4)c3=O)c(C)c2cc1Cl` was tested. Which activation did it give?
A: 81% (active)

Q: With `Cc1ccsc1C(=O)N[C@@H](C)c1nnc2ccccn12` as the compound, how does the activation read?
A: 1.3%

Q: How did the activation turn out when `COc1ccc(CCNC(=O)COC(=O)c2ncc(Cl)c(Cl)c2Cl)cc1OC` was run?
A: -0.83%

Q: `O=C(NC(=S)Nc1ccc(Br)cc1F)C1CCCCC1` was tested. Which activation did it give?
A: -1.21%

Q: Which activation does the source give for `O=C(NNC(=O)c1cc2c(s1)CCCC2)c1ccccc1` here?
A: 4.72%

Q: How did the activation turn out when `COc1ccccc1N1CCN(C(=O)c2cc3c(-c4ccc(Cl)cc4)nn(C)c3s2)CC1` was run?
A: 121% (active)

Q: For `CC(C)NC(=S)Nc1cccc2cnccc12`, which activation is on record?
A: 15%

Q: `O=C(c1ccc(-c2ccccc2)cc1)C1CCCN(C(=O)c2cncs2)C1` (stereo not drawn) was tested. Which activation did it give?
A: 37.6%

Q: For `Cc1nc(-c2ccccc2)sc1C(=O)/C=C/N(C)C`, which activation is on record?
A: 3.46%

Q: `CC1=NN(/C(=N\c2nnc(C)s2)Nc2ccccc2)[C@H](c2ccc(C)cc2)S1` was tested. Which activation did it give?
A: 3.18%

Q: `COc1cc(/C=N/NC(=O)c2cccnc2)ccc1OC(=O)c1cccc(Br)c1` was tested. Which activation did it give?
A: 18.7%

Q: With `Cc1cc(SCC(=O)NCCN2C(=O)CSC2=O)nc2ccccc12` as the compound, how does the activation read?
A: 55.3% (active)

Q: With `Cc1nnc2n1N=C(c1ccccc1)CS2` as the compound, how does the activation read?
A: 1.52%

Q: Which activation does the source give for `CC(C)(C)c1ccc(SCCc2ccncc2)cc1` here?
A: 14.1%

Q: With `COc1ccc(N(CC(=O)N/N=C/c2cccs2)S(=O)(=O)c2ccc(OC)c(OC)c2)cc1` as the compound, how does the activation read?
A: 1.41%

Q: How did the activation turn out when `O=C(c1ccc(=O)oc1)N1CCC(C(O)(c2ccccc2)c2ccccc2)CC1` was run?
A: 0.25%

Q: For `Cc1nc2ccccc2n1CC(=O)N/N=C/c1cccnc1`, which activation is on record?
A: 2.29%

Q: `Cc1ccnc(NC(=O)c2ccc(Cl)c([N+](=O)[O-])c2)c1` was tested. Which activation did it give?
A: 104% (active)

Q: Which activation does the source give for `COc1ccccc1Oc1ccc(N/C=C2/CCCC2=O)cc1` here?
A: 0.2%

Q: `CC1CCc2c(nc3ncnn3c2Nc2ccc(OC(F)(F)F)cc2)C1` (stereo not drawn) was tested. Which activation did it give?
A: 12.3%

Q: `CC(NC(=O)CN1CCN(Cc2ccc(Cl)cc2)C1=O)c1ccc2c(c1)OCCO2` (stereo not drawn) was tested. Which activation did it give?
A: 0.39%

Q: For `COc1ccc(Nc2nc(=O)[nH]nc2C)cc1`, which activation is on record?
A: -3.65%

Q: How did the activation turn out when `CCN(Cc1nc2ccccc2c(=O)[nH]1)Cc1cc(=O)oc2cc(C)c(C)cc12` was run?
A: 0.64%

Q: For `Cn1c(=O)c(C(=O)Nc2ncccn2)c(O)c2ccccc21`, which activation is on record?
A: 66.7% (active)

Q: How did the activation turn out when `CSC1=N/C(=C\C=C\c2cccs2)C(=O)S1` was run?
A: 8.97%

Q: Which activation does the source give for `O=C(CSc1nc2ccccc2[nH]1)Nc1nc(-c2ccccc2)c(-c2ccccc2)o1` here?
A: 5.78%

Q: With `COc1cccc(NC(=O)COc2cc(C)cc3oc(=O)cc(C)c23)c1` as the compound, how does the activation read?
A: 12.3%

Q: How did the activation turn out when `COc1cccc(CNc2ncc(-c3ccccc3)n2C)c1` was run?
A: 8.66%

Q: How did the activation turn out when `O=C(CCCN1C(=O)CSc2ncccc21)N1CCN(c2cccc(C(F)(F)F)c2)CC1` was run?
A: 1.24%

Q: How did the activation turn out when `C=CCn1cc(Cl)cc(C(=O)Nc2ccccc2)c1=O` was run?
A: 50.9% (active)

Q: `CCc1cccc(C)c1NS(=O)(=O)c1cc(Br)cnc1N` was tested. Which activation did it give?
A: 3.17%

Q: For `O=C1/C(=C/c2ccc3c(c2)OCO3)CCC/C1=C\c1ccc2c(c1)OCO2`, which activation is on record?
A: 72.7% (active)

Q: How did the activation turn out when `COCCN(CCOC)S(=O)(=O)c1ccc(/C(O)=C(\C#N)c2nc3ccccc3[nH]2)cc1` was run?
A: 6.43%

Q: `CN(Cc1ccccc1)C(=O)C(=O)c1cn(CC(=O)N2CCCC2)c2ccccc12` was tested. Which activation did it give?
A: 0.47%

Q: `Cc1cc(C)nc(Nc2n[nH]c(-c3ccccc3N)n2)n1` was tested. Which activation did it give?
A: 67% (active)

Q: How did the activation turn out when `COc1ccc(N2C(=O)c3cccc4cccc(c34)C2=O)nn1` was run?
A: 65% (active)

Q: Which activation does the source give for `CCOc1ccccc1NC(=O)Nc1cc(OC)ccc1OC` here?
A: 71% (active)

Q: `C=CCNC(=O)COc1coc(CN2CCN(Cc3ccccc3)CC2)cc1=O` was tested. Which activation did it give?
A: 1.03%

Q: `COC(=O)C1=CO[C@@H](O[C@@H]2O[C@H](CO)[C@@H](O)[C@H](O)[C@H]2O)C2C1C[C@H](O)[C@@H]2C` (stereo partly drawn) was tested. Which activation did it give?
A: 0.44%

Q: How did the activation turn out when `Cc1noc(C)c1CSCC(=O)Nc1nc2ccc(Oc3ccccc3)cc2s1` was run?
A: 17.8%

Q: How did the activation turn out when `CCOc1ccc(C(O)Cc2nc3ccccc3n2C)cc1` (stereo not drawn) was run?
A: 118% (active)

Q: For `CCOC(=O)C1=C(COC(=O)[C@H](C)NS(=O)(=O)c2ccccc2F)NC(=O)NC1C` (stereo partly drawn), which activation is on record?
A: -0.94%

Q: How did the activation turn out when `Cn1c(N2CCOCC2)c(C=O)c2ccccc21` was run?
A: 1.65%

Q: How did the activation turn out when `CSc1ccc(C#N)cc1NC(=O)c1ccc(Cl)cc1` was run?
A: 96.9% (active)

Q: Which activation does the source give for `N#Cc1ccc(OCCN2C(=O)NC3(CCSC3)C2=O)cc1` (stereo not drawn) here?
A: -2.11%

Q: Which activation does the source give for `C=CCN1C(=O)C2(OCCCO2)c2cccc(Cl)c21` here?
A: -2.96%

Q: How did the activation turn out when `CCc1ccccc1N(CC(=O)N1CCN(c2ccccc2F)CC1)S(C)(=O)=O` was run?
A: -0.81%

Q: `COc1ccc(C(=O)NCC(=O)N/N=C/c2ccc([N+](=O)[O-])s2)cc1OC` was tested. Which activation did it give?
A: -1.7%

Q: How did the activation turn out when `O=C(COc1ccccc1)Nc1cc2c3c(c1)CC(=O)N3CCC2` was run?
A: 8.04%

Q: For `COc1cc2ccccc2cc1C(=O)Nc1ccncc1`, which activation is on record?
A: 5.1%

Q: `COc1cc2[nH]c(=S)n(CCN3CCCCC3C)c(=O)c2cc1OC` (stereo not drawn) was tested. Which activation did it give?
A: 7.8%

Q: How did the activation turn out when `O=C(COC(=O)C1CCCO1)Nc1nc(-c2ccc(F)cc2)cs1` (stereo not drawn) was run?
A: -1.85%

Q: Which activation does the source give for `CC(Sc1nc2cc(Cl)ccc2s1)C(=O)Nc1ccc2c(c1)OCO2` (stereo not drawn) here?
A: 65.3% (active)

Q: For `Cc1cc(=O)oc2cc(OCC(=O)Nc3nnc(C4CC4)s3)ccc12`, which activation is on record?
A: 9.3%

Q: Which activation does the source give for `CCc1ccc(CNC(=O)C2CCN(c3nnc(C)c4c(C)n(-c5ccc(C)cc5)nc34)CC2)cc1` here?
A: 1.85%

Q: For `COc1ccc(C(C(=O)NCc2ccccc2)N(Cc2cccs2)C(=O)c2cnccn2)cc1` (stereo not drawn), which activation is on record?
A: -1.35%

Q: With `O=C(CCC(=O)c1cccs1)Nc1nc2ccccc2s1` as the compound, how does the activation read?
A: 38%

Q: For `CC(C)c1ccc(Nc2ncccc2C#N)cc1`, which activation is on record?
A: 56.8% (active)
